The source of these data is ChEMBL document CHEMBL3988442, “University of Dundee, Small-Polar-MMV Screening Library” (2021).

Structures are written as SMILES. In all, about 69,000 compounds went through this assay and about 420 (0.61%) showed an effect of 50% or more. Only a selection was taken, and strong results are over-represented in it overall.

The target in the assay is T1, Histidine--tRNA ligase (Leishmania infantum) (UniProt A4I591).
T1 sequence (whole entry): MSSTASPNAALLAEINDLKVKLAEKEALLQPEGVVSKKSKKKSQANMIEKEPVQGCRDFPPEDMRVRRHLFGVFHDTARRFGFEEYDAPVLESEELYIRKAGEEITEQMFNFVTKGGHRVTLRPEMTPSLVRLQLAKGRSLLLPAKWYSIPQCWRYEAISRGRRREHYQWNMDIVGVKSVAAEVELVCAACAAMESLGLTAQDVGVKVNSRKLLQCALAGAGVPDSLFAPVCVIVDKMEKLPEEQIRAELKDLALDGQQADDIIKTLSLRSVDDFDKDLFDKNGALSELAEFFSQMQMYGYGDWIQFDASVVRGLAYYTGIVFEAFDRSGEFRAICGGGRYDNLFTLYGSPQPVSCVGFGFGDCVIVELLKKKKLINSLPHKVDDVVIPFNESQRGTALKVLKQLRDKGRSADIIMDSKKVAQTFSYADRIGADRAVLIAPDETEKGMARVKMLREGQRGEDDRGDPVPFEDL
Briefly: Leishmania infantum Histidine tRNA synthetase (LdHisRS). On the set-up: scale not given: in the data most compounds retested in dose-response had high values. To be noted: 30 µM. The format is functional.
Consider `Cn1cccc(NC(=O)N2CCC(CSc3ccccc3)C2)c1=O` (stereo not drawn), for which the Percent Effect worked out at 78.1%.
As for `O=C1CC(c2cccnc2)c2c(c(C(=O)O)cn2-c2ccc(Cl)cc2)N1` (stereo not drawn), the figure is 27.2%.
As for `COCCC(=O)N1CCN(CC2CC2)c2ccccc21`, the figure is 26.5%.
Under `O=C(C1=CCCC1)N1C[C@H]2CCC[C@@]2(COCc2ccncc2)C1` stands 25.7%.
Take `CS(=O)(=O)CC(=O)N1C[C@@H]2COC[C@]2(c2nnc(C3CC3)o2)C1`: the Percent Effect was 15.1%.
Regarding `CC(C)Cn1cncc1CNC(=O)c1cccc(CC2CCNCC2)c1`, the Percent Effect is 25.6%.
Consider `CC(C)CC(=O)N1CC[C@H]2N(C)CC[C@@]2(C(=O)Nc2ccccc2)CC1`, for which the Percent Effect was determined as 15.4%.
As for `CC(=O)N1CCN2C[C@H](CO)[C@@H](c3ccccc3)[C@H]2C1`, the figure is 2.04%; as for `Cc1cc(N2CCC(C(=O)N(C)C)CC2)nc(-c2ccncc2)n1`, 17.1%; as for `CCc1ccc(C(=O)NCCNc2ncccn2)cc1`, 2.63%.
Under `O=C(C[C@H]1[C@H]2CN(Cc3ccsc3)C[C@@H]12)N1CCCC1` stands 15.5%; under `CN1[C@@H](C(=O)NCC2CC2)C[C@@H]2CN(Cc3ccsc3)C[C@@H]21`, 11.9%.
Under `CC1=C(C#N)C(=O)NC(=O)/C1=C\c1c(C)nn(-c2ccc(Cl)cc2)c1O` stands 51.5%; under `Nc1ccc(C(=O)N2C[C@@H]3CC[C@H](C2)N(Cc2ccccc2)C3)cn1`, 9.57%.
As for `CC(C(=O)N1CCc2ccccc2C1)N(C)Cc1cscn1` (stereo not drawn), the Percent Effect worked out at 3.9%.
For the molecule `O=C(N[C@@H]1CN(Cc2ccc3c(c2)OCO3)[C@@H]2CCCO[C@@H]21)C1CC1`, the Percent Effect stood at 7.55%.
As for `CCc1ccc(-c2c(C)c(-c3cnn(C)c3)nc(N)c2C#N)o1`, the figure is 19.7%.
Turning to `COc1ccccc1CN1C(=O)O[C@@H]2CN(Cc3cccc(C)n3)C[C@@H]21`, the Percent Effect was determined as -1.67%.
As for `CN(CCCOc1ccccc1Cl)C(=O)CN1C(=O)CCNC1=O`, the figure is 14.2%; as for `CC(C)(C)c1cc(CN2C[C@H]3CC[C@@H]2CN(Cc2cscn2)C3)n[nH]1`, 11.5%; as for `Cc1nccn1CCCn1cncc1-c1ccc2c(c1)CCCN2C`, 30.9%.
Under `Cc1cccc(COC[C@H]2CC[C@H]3[C@H](CCN3C(=O)CC3CC3)O2)n1` stands 13.9%; under `COc1cccn(CC(=O)N(C)CCOc2cc(C)cc(C)c2)c1=O`, 105%; under `O=C1CC(c2ccncc2)c2c(c(C(=O)O)cn2-c2ccc(F)cc2)N1` (stereo not drawn), 29.1%.
For `CC(C)NC(=O)N1CC[C@H]2N(C)CC[C@@]2(C(=O)Nc2cccnc2)CC1`, the Percent Effect came out at 9.91%.
On to `CNc1nc2c(s1)C(c1ccc(F)cc1Cl)CC(=O)N2` (stereo not drawn), for which the Percent Effect is 7.5%.
As for `CN(Cc1ccsc1)C(=O)Nc1ccc(=O)n(C)c1`, the figure is 123%; as for `CCc1cccc(OCCCN(C)C(=O)CN2CCNC2=O)c1`, 8.85%.
Under `Cn1cccc1C(=O)N1C[C@@H]2CCCO[C@@H]2[C@H](N2CCOCC2)C1` stands 17.5%.
As for `O=C(NCc1cccnc1)[C@H]1CC[C@@H]2[C@@H](CCN2c2ncccn2)O1`, the figure is 7%; as for `CCNC(=O)N1CCc2ccc(NC(=O)NCc3ccsc3)cc21`, 31.7%.
In the case of `N#Cc1ccc(N2CCCC3(CCN(c4cccnc4)CC3)C2)cc1`, the Percent Effect was determined as 51.4%.
Under `Cc1ccc(C(=O)N(C2CC2)C2CC(=O)NC2=O)cc1F` (stereo not drawn) stands 8.47%; under `COc1ccc2c(c1)CC(NCc1cccc(CO)c1)CC2` (stereo not drawn), 15.4%.
As for `Cc1noc([C@H]2C[C@H]3OCC[C@H]3N(S(=O)(=O)C3CC3)C2)n1`, the figure is 13.3%; as for `CCC1CN(CC(=O)NCCN2CCCCCC2)c2ccccc2S1` (stereo not drawn), 51.1%; as for `O=C(CC1CC1)N[C@@H]1CN(C(=O)c2ccsc2)C[C@@H]2CCCO[C@@H]21`, 0.901%.
Under `CC(C)n1nc2c(cc1=O)CN(c1ncnc3sccc13)CC2` stands 38.7%; under `O=C(Cc1ccncc1)N1C[C@@H]2CC[C@H](C1)N(Cc1ccccc1)C2=O`, 6.56%.
For the molecule `Cc1nc(C(=O)N2CCN(C(=O)C3CCC3)[C@@H]3CS(=O)(=O)C[C@@H]32)cs1`, the Percent Effect came to 2.67%.
As for `O=C([C@@H]1COC[C@H]2CN(c3ccncn3)C[C@H]21)N1CCCC1`, the figure is 19.3%.
Under `c1ccc(Oc2ccc(OC34CCCN(CC3)C4)cc2)cc1` (stereo not drawn) stands 61.2%; under `COCCOc1ncccc1C(=O)N1CCCCC1c1nccs1` (stereo not drawn), 14.9%; under `COC[C@@]12CC[C@@H](N3CCOCC3)C[C@H]1CCN(c1ncccc1F)C2`, 19.4%.
Take `Cc1nc(N2CCCC2)nc2c1CCN(C(=O)C1CCCC1)CC2`: the Percent Effect was 23.3%.
Under `CN(C)CCO[C@H]1CN(C(=O)c2cccs2)[C@@H]2COC[C@H]12` stands 10.9%.
For `COc1cccc(CNc2cc(C)nc(-c3ccncc3)n2)c1O`, the Percent Effect was 19.2%.
In the case of `Clc1cc(NCc2ccncc2)nc2[nH]ccc12`, the Percent Effect is 71.1%.
As for `Cc1cc2n(n1)CCN(c1nc(N(C)C)nc3c1CCNC3)C2`, the figure is 36.7%.
As for `CCN1C[C@H]2CCN(C(=O)Cc3cccc(OC)c3)CC[C@H]2S1(=O)=O`, the figure is 19.2%; as for `O=C(c1cc(=O)n(-c2ccccc2)[nH]1)N1CCOCC(O)C1` (stereo not drawn), 6.2%.
With `Cn1cccc(NC(=O)COc2ccc(Cl)cc2)c1=O`, the Percent Effect was determined as 34.5%.
Under `NC(=O)c1cnc2n1CCN(C(=O)c1ccc(Cn3cccc3)cc1)C2` stands 63.2%; under `CC(C)CS(=O)(=O)N1C[C@H]2C[C@H](C(=O)N3CCOCC3)[C@@H](C1)O2`, 1.89%.
As for `O=C(c1ccoc1)N1CC[C@@H]2O[C@H](COCc3ccccn3)CC[C@@H]21`, the figure is 7.52%; as for `CNC(=O)CN1CC[C@H]2CN(C(=O)c3ccccc3F)C[C@H]2C1`, 16.7%; as for `O=S(=O)(c1cccs1)N1CCN2C[C@H](OCC3CC3)C[C@H]2C1`, 10.5%.
Under `COc1ccc(CN2C[C@@H]3OCCN(CCN4CCCC4)[C@@H]3C2)cc1` stands 0.917%; under `Cc1ccc(S(=O)(=O)Nc2ccc(=O)n(C)c2)cc1`, 77.5%; under `NC(=O)CS(=O)(=O)Cc1csc(-c2ccccc2)n1`, 53%.
For `Cn1cc(NC(=O)N2CCC(Cc3ccccc3)CC2)ccc1=O`, the Percent Effect was 101%.
Under `COCc1nc(CN2CCOC(CNc3cccnn3)C2)cs1` (stereo not drawn) stands 35.1%; under `CCCS(=O)(=O)N1C[C@@H](Oc2ncccc2F)[C@H]2OCCC[C@H]21`, 8.22%.
For the molecule `CCOCC(=O)N1C[C@@H]2CC[C@H](Oc3ccccc3)[C@@H]2C1`, the Percent Effect came out at 26.3%.
Under `NC(=O)NC(=O)CN1CCN(CC2CC2)c2ccccc21` stands 31.2%; under `O=C(c1cccc(F)c1)N1CCN2C[C@H](OCc3cccnc3)C[C@H]2C1`, 9.49%; under `Cn1ncc2c1NC(=O)CC2c1c(Cl)cccc1Cl` (stereo not drawn), 25%.
As for `COc1ccc(F)c(F)c1CN1CC(=O)N(c2ccccc2C)CC1C` (stereo not drawn), the figure is 53%.
`Cc1ncc(C(=O)N2CC[C@@]3(O)CCN(C(=O)N(C)C)C[C@H]3C2)cn1`: the Percent Effect was found to be 10.6%.
As for `COc1ccc(CN2CCCC2)cc1Oc1ccc2c(c1)CC(CN)O2` (stereo not drawn), the figure is 25.8%.
Under `Cc1nc(N2CCCC2)nc2c1CCN(C(=O)C1CCC1)CC2` stands 51.3%; under `Cc1ccc(S(=O)(=O)NC(CO)CC(C)C)cc1N(C)C` (stereo not drawn), 43.4%; under `COc1cc(CNCCn2cc(C)cn2)cc2c1OCCO2`, 9.17%.
